Shown are actives, neighbours in structure and some others; about 19% of the full set was active somewhere.
HT1080 IDH1KD tx – qHTS for induction of synthetic lethality in tumor cells producing 2HG: qHTS for the HT-1080-IDH1KD cell line. HT-1080 IDH1 knockdown viability, ATP luminescence, 48 h. Potency, µM (top dose mostly 46.1 µM), for inactives: at the highest dose activity, negative = toxicity, usual class: cytotoxic. 360,000 compounds, 2% hits;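 note: potency is the fitted concentration of half-maximal effect; 0% = DMSO wells and -100% = cell-free medium wells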
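After a 2 h attachment period, IDH1KD HT-1080 cells took pin-transferred compound for 48 h at 37 °C; ATP-based luminescence after 10 min room-temperature reagent incubation reported viability.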
DT40 TDP1 CPT – qHTS for Inhibitors of human tyrosyl-DNA phosphodiesterase 1 (TDP1): qHTS in cells in presence of CPT; Potency, µM (highest dose often 46.2 µM), for inactives: at the highest dose activity change, negative = growth inhibition, most hits filed as inhibitors; chicken DT40 Tdp1-/-;hTDP1 cells + 20 nM CPT, ATP luminescence, 48 h; 420,000 compounds, 12% hits; note: potency is the fitted concentration of half-maximal effect; nearly all actives have a fitted effect of over 55% in size
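Chicken DT40 Tdp1-/- cells stably complemented with human TDP1 were seeded at 400 cells/well in medium containing 20 nM camptothecin, exposed to pin-transferred compounds, and grown at 37 °C for at least 48 hr. Viability was read as ATP luminescence.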
HT1080-NT tox – qHTS for induction of synthetic lethality in tumor cells producing 2HG: qHTS for the HT-1080-NT fibrosarcoma cell line | HT-1080-NT fibrosarcoma viability, CellTiter-Glo ATP luminescence, 48 h | Potency, µM (doses to about 46.1 µM), for inactives: top-dose activity, negative = less viability, actives largely listed as cytotoxic | 360,000 compounds, 1.6% hits;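 note: NT is the 2HG producing partner of a matched IDH1 knockdown line; potency is the fitted concentration of half-maximal effect; 0% = DMSO-treated cells and -100% = media-only wells without cells; nearly all actives have a fitted effect of over 55% in size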
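HT-1080-NT fibrosarcoma cells (2HG-overproducing), 750 cells/well in RPMI with 5% FBS, dosed after 2 h and incubated 48 h at 37C. CellTiter-Glo luminescence normalized to DMSO and no-cell wells; concentration-response curves fitted and classed.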
ELG1 repair inh – qHTS screen for small molecules that inhibit ELG1-dependent DNA repair in human embryonic kidney (HEK293T) cells expressing luciferase-tagged ELG1. HEK293T ELG1-luciferase reporter, luminescence, 16 h; DNA damage induced by 5-fluorouridine. Potency, µM (highest dose often 46.1 µM), for inactives: at the top dose activity change, negative = inhibition, actives largely listed as inhibitors. 330,000 compounds, 2.3% hits. AID 504467, 2011; note: potency is the fitted concentration of half-maximal effect; nearly all actives have a fitted effect of over 55% in size
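Step one: seed 2,000 cells per well. Step two: pin-transfer compound or DMSO alongside 5-fluorouridine. Step three: incubate 16 hr, 37 °C, 5% CO2. Step four: add ONE-Glo, wait 30 min, read luminescence.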
TDP1 cell noCPT – qHTS for Inhibitors of human tyrosyl-DNA phosphodiesterase 1 (TDP1): qHTS in cells in absence of CPT; DT40 Tdp1-/- hTDP1 cells, no CPT, ATP luminescence, 48 h; Potency, µM (top dose mostly 46.2 µM), for inactives: at the highest dose activity change, negative = growth inhibition, most hits filed as inhibitors; 420,000 compounds, 15% hits; note: potency is the fitted concentration of half-maximal effect; nearly all actives have a fitted effect of over 55% in size
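Chicken DT40 Tdp1-/- cells stably complemented with human TDP1 were seeded at 400 cells/well with DMSO in place of 20 nM camptothecin. After compound pinning, cells grew at least 48 hr at 37 °C; viability read by CellTiter-Glo luminescence.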
IL-1B inflam inh – qHTS for Inhibitors of Inflammasome Signaling: IL-1-beta AlphaLISA Primary Screen; THP-1 LPS/ATP IL-1B secretion, AlphaLISA, 16 h; hits give low values; 360,000 compounds, 4.7% hits; AID 743279, 2014; activity change, % at 57.5 µM; in the data active = activity change below about -50%; inconclusive = mostly about -30% to -49%
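Secreted IL-1B measured by AlphaLISA bead assay after 16 h compound exposure of THP-1 cells; compounds (final up to 57.5 uM) added 1 h before LPS (250 ng/mL) and ATP (1.25 mM) stimulation; lower signal means less secretion.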
Numbers without * were called inactive; u = inconclusive; x = no result shown. Unless noted, calls come from the whole dose curve; as a rule, active = well fitted curve in the direction sought with a large enough effect; inconclusive = small, poorly fitted or top-dose-only effect, or another doubt; inactive = no such curve, though single readings can be large; an effect the other way counts as inactive or inconclusive. Unless noted, % is set by controls: 0 for no effect and ±100 for the full control effect.

SMILES	HT1080 IDH1KD tx	DT40 TDP1 CPT	HT1080-NT tox	ELG1 repair inh	TDP1 cell noCPT	IL-1B inflam inh
Cc1ccc(-n2c(C)cc(=O)cc2C)cc1[N+](=O)[O-]	0%	-14%	19%	-18%	-21%	-19
CCc1c(O)nc(SCC(=O)Nc2ccc(Cl)cc2)n(-c2ccccc2)c1=O	0%	2%	-11%	x	-9%	-3
CCOC(=O)c1cc(-c2ccc(C)cc2)n(CCC(=O)N2CCN(c3ccccn3)CC2)c1C	4%	23µM*	4%	21µM*	23µM*	-56*
Cc1ccc(S(=O)(=O)NCc2ccccc2)cc1C(=O)N(C)CC(=O)Nc1ccccc1Br	3%	u	2%	x	-17%	-9
CCOC(=O)c1c(NC(=O)c2cc(-c3ccccc3)on2)sc2c1CCCC2	x	-14%	x	x	3%	x
Cc1ccc(N2CCN(c3nc4ccccc4n4nnnc34)CC2)c(C)c1	x	-1%	x	x	9%	x
CCCCOc1ccc(-c2cc(C(=O)NNC(=S)NCC)c3ccccc3n2)cc1	u	23µM*	18µM*	u	21µM*	u
COc1ccc(OC)c(NC(=O)c2ccc3nc(C(C)C)oc3c2)c1	x	12%	x	x	-1%	x
O=C(Oc1c(Cl)cc(Cl)c2cccnc12)c1cccc([N+](=O)[O-])c1	u	2.9µM*	u	-17%	3.3µM*	46
Cn1c(C(=O)NCc2ccccn2)cc2c(=O)n(C)c3ccccc3c21	-5%	0.58µM*	4%	-4%	u	-28
O=C1C=C(c2ccc3c(c2)oc2ccccc23)C[C@@H](c2ccc3c(c2)OCO3)C1	-3%	u	u	-13%	u	13
COc1ccc(-c2nn3c(=O)cc(CN4CCN(C(=O)Nc5ccc(C)c(Cl)c5)CC4)nc3s2)cc1	x	-13%	x	x	-10%	x
O=C(N/N=C/c1ccccc1OC(=O)c1ccc2c(c1)OCO2)c1cccc(F)c1	u	1.2µM*	u	11%	1.3µM*	122
CCc1nc2c(OCCC3CCCCC3)cccn2c1N(C)C(=O)C(C)C	u	13µM*	u	x	u	u
O=C(NCC1Cc2cc(F)cc(-c3cnccn3)c2O1)c1cccc(Cl)c1 (stereo unspecified)	x	u	x	x	18µM*	x
CN=C(Nc1ccc(Br)cc1)SC1CC(=O)N(c2ccc(OC)cc2)C1=O (stereo unspecified)	u	u	-2%	u	u	-9
O=C(CC1SC(=Nc2ccc(OC(F)F)cc2)N(CCN2CCOCC2)C1=O)Nc1ccc(F)cc1F (stereo unspecified)	-16%	u	-13%	u	u	-63*
CSC[C@H]1CN(Cc2ccccc2)C(=O)[C@@H]1CC(=O)Nc1ccccc1	-1%	4%	-1%	x	u	-16
O=C(NCC1CCCO1)c1ccc(NC(=O)c2ccc([N+](=O)[O-])cc2)cc1 (stereo unspecified)	-2%	-2%	-1%	u	-20%	12
COc1ccc(N2CCN(C(CNC(=O)OCc3ccccc3)c3ccco3)CC2)cc1 (stereo unspecified)	-15%	u	-6%	-20%	u	-76*
COc1cccc(OC)c1OCCCNC1CCCC1	0%	-24%	-15%	-5%	1%	-4

Assay outcomes as filed in PubChem BioAssay.
